This note sets out measurements from PubChem BioAssay (EPA / NIEHS).

Structures are written as SMILES. Calls of active or inactive are those of the source. Rule for the calls: active = hit-call score of the fitted dose curve at least 0.9, where 1 is the maximum; inactive = score below 0.9.

The assay in a line: CCTE_Shafer_MEA_acute_per_network_burst_spike_number_std: CCTE's Neural Acute Assay for Standard Deviation of Number of Spikes in a Network Burst, Shafer Lab (AID 2284020).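 Note: fitted for decrease in spike-number SD versus DMSO so actives lower it.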 As to the method: CCTE_Shafer_MEA_acute assay is conducted using Axion Biosystems 48 well microelectrode array (MEA) plates and Maestro recording system. Each well of the MEA plate contains a grid of 16 microelectrodes embedded in the culture surface. Electrically active cells, such as neurons, can be cultured over the electrodes, and electrical activity in these cells can be recorded extracellularly. The spontaneous firing of neurons is captured from each electrode on a microsecond timescale providing both temporally and spatially precise data. […] The CCTE_Shafer_MEA_acute assay uses primary cultures of rat cortical neurons. As these cultures mature over time, neural networks develop functional activity and form cohesive networks in which electrical activity can be highly coordinated. Baseline 40-minute recordings are made on days post-plating 13 or 15, followed by a secondary 40-minute recording after chemical exposure.CCTE_Shafer_MEA_acute_per_network_burst_spike_number_std is a component of the CCTE_Shafer_MEA_acute assay. It measures the standard deviation of the number of spikes (action potential firings) in a network burst (temporally-clustered group of spikes across multiple electrodes) during a recording in a microelectrode array (MEA) using Axion Biosystems Maestro 768 channel amplifier with the AxIS adaptive spike detector. The recordings before and after chemical treatment are used to calculate a percent change in the standard deviation of the number of spikes in network bursts in each well.Data from the assay component CCTE_Shafer_MEA_acute_burst_spike_number_std was analyzed into 1 assay endpoint. This assay endpoint, CCTE_Shafer_MEA_acute_burst_spike_number_std, was analyzed in the negative analysis fitting direction relative to DMSO as the negative control and baseline of activity. Using a type of functional reporter, gain or loss-of-signal activity can be used to understand electrical activity.
Spontaneous activity in the cortical cultures was recorded using an Axion Biosystems Maestro 768 channel amplifier and Axion Integrated Studios (AxIS) v1.8 (or later) software. The amplifier recorded from all channels simultaneously (gain = 1200 x; sampling rate = 12.5 kHz/channel): raw signals were filtered with a Butterworth band-pass filter (300-5000 Hz), which filters out slower local field potentials leaving only fast potentials, i.e., "spikes", arising from extracellular currents associated with action potentials (Pine 2006; Wheeler and Nam 2011). On-line spike detection of filtered signals was conducted with the AxIS adaptive spike detector, using a threshold of 8x the root mean squared (rms) noise on each channel. Any electrodes with rms noise levels greater than 5 uV were grounded (e.g., no data were recorded). Once grounded, an electrode was grounded for the duration of the experiment. All recordings were conducted at 37 C. Wells were deemed usable if on the day of the exposure >/= 10 electrodes were active (defined as >/= 5 spikes/min). On DIV 13 or 15, a minimum of three wells from one cortical culture preparation were treated with each compound (0.03-40 uM). Prior to recording baseline activity, each mwMEA plate was placed in the Maestro at 37 C and allowed to sit for 20 min while firing rates stabilized. Baseline activity (40 min) was recorded before the addition of each compound. An additional 40 min of spontaneous activity was recorded in the presence of each compound. Changes in network parameters relative to baseline were assessed following compound treatment.
As for `Cc1ccc2ncccc2c1`, the call was inactive.

With `CCCCCCCCCCCCCCCCCC(=O)O`, the outcome was inactive.

Take `Nc1ccc2c(c1)C(=O)c1ccccc1C2=O`: the result was inactive.

For `CCOC(=O)C(C)(C)Oc1ccc(Cl)cc1`, the compound was called inactive.

On to `FC(F)(F)C(F)(F)C(F)(F)C(F)(F)C(F)(F)C(F)(F)CCI`, for which the result was inactive.

Consider `Cc1ccc(C(C)C)c(O)c1`, for which the compound was classed as inactive.

Consider `CN[C@H]1CC[C@@H](c2ccc(Cl)c(Cl)c2)c2ccc(S(N)(=O)=O)cc21`, for which the AC50 was 20 µM (active).

As to `C=CCOC(=O)c1ccccc1C(=O)OCC=C`, the result was inactive.

For `CC(C)(C)c1cc(O)c(C(C)(C)C)cc1O`, the AC50 is 30.7 µM (active).

On to `NCC1(Cc2noc(=O)[nH]2)CCCCC1`, for which the compound was classed as inactive.

For the compound `Cc1ccc(C)c(O)c1C`, the outcome was inactive.

Regarding `C=CCc1ccc(O)c(OC)c1`, the compound was called inactive.

Turning to `CN1CCCC1=O`, the result was inactive.

With `COc1ccc2c(c1)c(CC(=O)O)c(C)n2C(=O)c1ccc(Cl)cc1`, the result was inactive.

For the compound `CC(=O)Oc1ccccc1C(=O)O`, the compound was called inactive.

On to `NS(=O)(=O)c1cc2c(cc1Cl)NCNS2(=O)=O`, for which the compound was called inactive.

On to `c1cc(-c2ccncc2)ccn1`, for which the outcome was inactive.

For `CCCCCCCCCCO`, the call was inactive.

For the compound `COc1ccc(S(=O)(=O)N2C(=O)[C@@](c3ccccc3OC)(N3C[C@H](O)C[C@H]3C(=O)N(C)C)c3cc(Cl)ccc32)c(OC)c1`, the result was inactive.

Consider `Clc1cc(Cl)c(Cl)cc1Cl`, for which the compound was called inactive.

With `CC(=O)C(C)=CC1C(C)=CCCC1(C)C` (configuration not stated), the compound was called inactive.

On to `CCCc1cc(=O)[nH]c(=S)[nH]1`, for which the result was inactive.

In the case of `Nc1ccccc1N`, the compound was classed as inactive.

Regarding `CNCc1cc(F)ccc1Oc1ccc(Cl)c(Cl)c1`, the AC50 was 31.7 µM (active).

Regarding `Nc1nc(N)c2nc(CNc3ccc(C(=O)N[C@@H](CCC(=O)O)C(=O)O)cc3)cnc2n1`, the compound was called inactive.

With `C[Si]1(C)O[Si](C)(C)O[Si](C)(C)O[Si](C)(C)O1`, the result was inactive.

Turning to `O=C(O)CCCCC(=O)O`, the call was inactive.

By AC50 is commonly meant the concentration at which the activity in the assay is half-maximal.
